# Assay outcomes as filed in PubChem BioAssay.
# Shown is part of a subset that was picked to be rich in hits.
# 15-hLO-2 inh: qHTS Assay for Inhibitors of 15-hLO-2 (15-human lipoxygenase 2). Potency, µM (titrated, usually from 57.1 µM), without a hit: top-dose activity change, negative = inhibition, usual class: inhibitors. purified 15hLO-2, xylenol orange hydroperoxide absorbance. Polyunsaturated fatty acid lipoxygenase ALOX15B (Homo sapiens), O15296. AID 881, 2007. hit rate 0.56% among 110,000; also: potency is read from the fitted curve at half-maximal effect; nearly all actives have a fitted effect of over 60% in size
#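 Screening format was qHTS against 50 nM purified 15hLO-2 in Hepes pH 7.5 with detergent. Activity follows hydroperoxide formation from 45 uM arachidonic acid, measured as 573:405 nm absorbance ratio of the ferric-xylenol orange complex.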
# IMPase Li inh: qHTS Assay for Identifying the Cell-Membrane Permeable IMPase Inhibitors: Potentiation with Lithium. CHO-M1 cells, IP1 TR-FRET (IP-One), carbachol + lithium. Potency, µM (series often up to 59.4 µM), inactives show at the highest dose activity, negative = IMPase inhibition, hits mostly inhibitors. hit rate 0.35% among 210,000. AID 1457, 2008;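 also: IP1 builds up when IMPase is blocked and the TR-FRET signal falls; potency is read from the fitted curve at half-maximal effect; plate controls were basal vehicle for no effect and high inhibitor control for full effect; nearly all actives have a fitted effect of over 50% in size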
#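 CHO cells stably expressing M1 receptor (2000/well) were cultured 16–30 h, then exposed to compounds with a small lithium addition for 30 min at 37C. IP1 was measured by TR-FRET competition; AC50 from Hill fits.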
# PNC inhibitor: High Content Assay for Compounds that inhibit the Assembly of the Perinucleolar Compartment; activity change (PNC), negative = inhibition, % at 10 µM; hit rate 3.1% among 140,000; PC3M PTB-GFP, PNC prevalence imaging, 16 h; hits give low values;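 active = readout at or below -70, meaning at least 70% loss of cells showing the perinucleolar compartment, a nuclear body marking cancer cells; inconclusive = readout between -30 and a set limit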;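 also: plate controls were DMSO wells for no effect and camptothecin positive control wells for full effect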
#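 Compounds are pinned in duplicate onto adhered PC3M cells stably expressing GFP-tagged PTB and incubated 16 h at 37 C. Cells are then fixed, nuclei stained with Hoechst, and PNC-positive cells counted.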
# IMPase cell inh: qHTS Assay for Identifying the Cell-Membrane Permeable IMPase Inhibitors; CHO-M1 cells, IP1 accumulation, HTRF TR-FRET ratio; inhibition (IP1 accumulation), % at 46.1 µM; AID 901, 2007; 120,000 tested, under 10 active; active = well fitted curve in the direction sought with a large enough effect in the signal ratio, not every such curve was filed as active; inconclusive = small, poorly fitted or top-dose-only effect, or a change in a side signal; inactive = no such curve, though single readings can be large or run the other way; the % refers to the signal ratio;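 also: cells stimulated with carbachol in lithium chloride buffer; plate controls were DMSO basal wells for no effect and reference inhibitor wells for full effect; higher means more IMPase inhibition seen as more IP1 and lower FRET ratio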
# Target sequence (P97697 whole entry, looked up): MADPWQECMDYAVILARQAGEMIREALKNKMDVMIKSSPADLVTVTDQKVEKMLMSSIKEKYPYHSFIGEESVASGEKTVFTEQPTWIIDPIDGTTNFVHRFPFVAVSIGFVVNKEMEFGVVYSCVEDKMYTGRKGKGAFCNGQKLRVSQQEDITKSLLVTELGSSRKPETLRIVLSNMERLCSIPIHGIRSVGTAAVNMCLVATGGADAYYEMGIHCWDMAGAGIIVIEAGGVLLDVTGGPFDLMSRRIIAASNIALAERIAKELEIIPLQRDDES
#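 Carbachol-driven Gq signalling in CHO-M1 cells (2000/well) generates IP1. Compounds that block IMPase raise IP1 and so reduce the FRET signal from Eu-anti-IP1 and d2-IP1 after a 10 min room-temperature lysis.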
# 12-hLO inh: qHTS Assay for Inhibitors of 12-hLO (12-human lipoxygenase); hit rate 0.12% among 150,000; Polyunsaturated fatty acid lipoxygenase ALOX12 (Homo sapiens), P18054; purified 12-hLO, xylenol orange hydroperoxide absorbance; Potency, µM (series often up to 57.1 µM), for inactives: at the highest dose activity change, negative = inhibition, actives largely listed as inhibitors; also: potency is read from the fitted curve at half-maximal effect; nearly all actives have a fitted effect of over 55% in size
#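 Hydroperoxide output read as Fe(III)-xylenol orange absorbance, 573-to-405 nm ratio, after 30 min reaction with 40 uM arachidonic acid. Enzyme: 150 nM purified human 12hLO, 15 min compound preincubation; 25 mM Hepes pH 7.0, room temperature.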
# * hit, by the source's call; ? = inconclusive; · = no result shown; [ ] = dose if it differs, or a comment. Unless noted, calls follow the shape of the dose curve; as a rule, active = well fitted curve in the direction sought with a large enough effect; inconclusive = small, poorly fitted or top-dose-only effect, or another doubt; inactive = no such curve, though single readings can be large; an effect the other way counts as inactive or inconclusive. Unless noted, % is scaled to controls: 0 for no effect and ±100 for the full control effect.
SMILES,15-hLO-2 inh,IMPase Li inh,PNC inhibitor,IMPase cell inh,12-hLO inh
CCOC(=O)Cc1csc(NC(=O)C2C3C=CC(C3)C2C(=O)O)n1 (stereo not given),-2%,6%[38.3 µM],-107*,1,4%
Cc1cccc(Oc2cc([N+](=O)[O-])cc3c2C(=O)Nc2ccccc2O3)c1,·,2%,-83*,·,-7%
CCN1/C(=C/c2ccc3cc(C)cc(C)c3[n+]2CC)Sc2cc(C)ccc21,·,11µM*,·,·,·
Cc1ccccc1NC(=O)c1ccccc1NC(=O)CCC(=O)O,·,-6%,-109*,·,0%
CN(C)c1ccc(C(=O)OCC(=O)c2cccs2)cc1,·,18%,-113*,·,-3%
CCC(C)(C)NC(=O)C(c1ccc(C)cc1)N(Cc1ccco1)C(=O)Cn1nnc2ccccc21 (stereo not given),·,7%,-100*,-3,6%
COc1ccc(S(=O)(=O)Nc2cc(C)c(O)c(S(=O)(=O)c3ccccc3)c2)cc1,-8%,5%[38.3 µM],-102*,-5,-5%
CCOc1ccccc1C(=O)Nc1cc2c(cc1N1CCCCC1)n(C)c(=O)n2C,·,·,·,20,·
O=C(/C=C/c1cccc([N+](=O)[O-])c1)Nn1c(-c2ccccc2F)nc2ccccc2c1=O,·,10%,-118*,·,-10%
Cc1cccc(OCc2nnc(SCC(=O)Nc3ccc(C)cc3C)o2)c1,·,·,·,4,·
COc1ccc2c(c1)C(c1ccccc1C)CC(=O)O2 (stereo not given),-29%[0.0915 µM],18%,·,·,-15%[0.00818 µM]
Cc1ccc(S(=O)(=O)C(C#N)c2nc3ccccc3nc2N2CC(C)OC(C)C2)cc1C (stereo not given),-23%,4%[38.3 µM],-139*,0,-6%
O=C(CSc1nnnn1-c1ccccc1)CC(=O)Nc1ccc(Cl)cc1,-13%,15%[38.3 µM],35,-2,10µM*
CSc1nc2sc3c(c2c(=O)n1C)CCCC3,4%,1%[38.3 µM],-87*,5,0%
Cc1ccccc1NC(=O)CC1SCCNC1=O (stereo not given),-6%,16%[38.3 µM],-92*,16,4%
C=CCn1c(NC(=O)c2ccc(Br)o2)c(S(=O)(=O)c2ccccc2)c2nc3ccccc3nc21,?,10µM*,-16,-19,-25%
O=C(NN=C1C2CC3CC(C2)CC1C3)c1ccncc1,-7%,-1%[38.3 µM],-26,6,-6%
O=C(Nc1c(-c2ccccc2)nc2ccccn12)c1ccco1,3%,-5%[38.3 µM],-82*,-4,3%
CCCn1c(=N)c(C(=O)NC2CCCCC2)cc2c(=O)n3cc(C)ccc3nc21,·,·,·,1,·
COC(=O)c1ccc(N(C(=O)CNC(=O)c2ccco2)C(C(=O)NC2CCCC2)c2ccco2)cc1 (stereo not given),·,3%,-14,17,1%
O=C(O)/C=C\C(=O)Nc1ccc2c(c1)C(=O)c1cc(F)ccc1-2,-14%[11.4 µM],-2%,·,·,-1%[11.4 µM]
O=C(CCc1ccccc1)OCC(=O)c1cccc([N+](=O)[O-])c1,·,2%,·,·,·
Cc1oc2cc(O)ccc2c(=O)c1N1C(=O)c2ccccc2C1=O,1%,·,38,0,-11%
O=C1CN(C(=O)CSc2nc(-c3ccccc3)cs2)c2ccccc2N1,·,2%,-91*,·,-7%
COc1ccc(C2=NNC(c3cccs3)=Nc3ccc(OC)cc32)cc1,·,17%,?,7,-7%
SMILES,15-hLO-2 inh,IMPase Li inh,PNC inhibitor,IMPase cell inh,12-hLO inh
N#CC1=C2SCN(c3ccc(F)cc3)CN2C(=O)CC1c1cccc(F)c1 (stereo not given),?,?,29,-6,?
C=C(C)Cn1c(SCC(=O)Nc2cccc(Cl)c2)nc2sc3c(c2c1=O)CCCC3,·,·,·,-18,·
COc1cc(NC(=O)c2cc(-c3ccco3)on2)c(OC)cc1Cl,0%,11µM*,-26,6,-2%
CCCOc1ccc(C(=O)C(CN2CCCC2)c2ccccc2)cc1 (stereo not given),·,18%,-113*,·,-2%
O=C(CSc1nnc2n(C3CCCC3)c(=O)c3ccccc3n12)N1CCCCCC1,-1%,30%[38.3 µM],-15,-1,2%
O=C(c1cccs1)N1N=C(c2ccccc2)CC1c1ccccc1 (stereo not given),-7%,19%,-105*,6,1%
